# Hits are enriched below; roughly 27% of the tested compounds scored in any of these assays.
# Pyk2 oligo antag = antagonists of Pyk2 self-association, primary screen, Q293 cells, FERM NanoBiT luminescence, HTS; hits give low values; z-score (the deposit names both 25 µM and 10 µM); actives 0.83% (n = 99,000); AID 1347419, 2020;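 active = Z-score of -3 or lower, scaled per plate to the spread of control and sample wells; inactive = z-score above -3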;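 also: negative z-score means lost luminescence so less FERM oligomerization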
# Cav3 T inh = Cav3.2 calcium influx blockers – cell-based, Fluo-4 calcium fluorescence, FDSS, MLSMR library, primary screen | B-score at 10 µM | actives 4% (n = 100,000) | Voltage-dependent T-type calcium channel subunit alpha-1H (Homo sapiens), O95180 | AID 449739, 2010 | Cav3.2-expressing cells; hits give low values;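 active = single-dose well whose peak fluorescence ratio is a statistical outlier from its plate by either plate-standardised score or position-corrected B-score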
# CYP2C19 activ = human CYP2C19 activators, primary screen, biochemical, luminescence | Cytochrome P450 2C19 (Homo sapiens), P33261 | recombinant CYP2C19, luciferin-H EGE luminescence; hits give high values; 0 = fully inhibited enzyme, 1 = untreated enzyme | activation factor at 5 µM | 96,000 tested, under 10 active;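 active = activation factor of at least 2 at 5 µM in the primary screen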;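 also: 0 = wells with 2.5 mM tranylcypromine and 1 = vehicle-only wells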
# CYP2C19 inhib = blockers of cytochrome P450 2C19 activity – biochemical, luminescence, ADME assay, primary screen. CYP2C19 Supersomes, luciferin-H EGE luminescence, 30 min. inhibition, % at 5 µM. actives 21% (n = 96,000);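 active = CYP2C19 inhibition above a set limit at 5 µM in the primary screen, cut at about 50% in these data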;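 also: plate controls were negative control wells for no effect and 2.5 mM tranylcypromine positive control for full effect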
# CYP2C9 inh = blockers of cytochrome P450 2C9 activity – biochemical, luminescence, ADME assay, primary screen. P11712. actives 20% (n = 96,000). CYP2C9 Supersomes, luciferin-H conversion. AID 777, 2007. inhibition, % at 5 µM;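 active = blocking of liver enzyme CYP2C9 beyond about 50% at 5 µM, limit read from the data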
# CYP2C9 activ = human CYP2C9 activators, primary screen, biochemical, luminescence | activation factor at 5 µM | recombinant CYP2C9, luciferin-H conversion; hits give high values; factor 1 = untreated enzyme, 0 = blocked | actives 1.4% (n = 96,000) | AID 1024, 2008;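 active = activation factor of 2 or more for CYP2C9 at a 5 µM dose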;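 also: 0 = sulfaphenazole-blocked wells and 1 = vehicle-only wells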
# * marks the source's active call; other numbers are inactive results; · = no result shown.
SMILES,Pyk2 oligo antag,Cav3 T inh,CYP2C19 activ,CYP2C19 inhib,CYP2C9 inh,CYP2C9 activ
Cc1ccc(N2CCCCn3c2nc2c3c(=O)n(CC(=O)O)c(=O)n2C)cc1,0.09,0.47,1.2,-21.9,-12.7,1.1
Cc1ccccc1OCCNC(=S)Nc1ccccc1,0.71,-2.83,0.3,70.2*,8.8,0.9
Clc1ccc(C2=Nn3c(nnc3-c3n[nH]c4c3CCC4)SC2)cc1Cl,-2.14,-3.43,·,·,·,·
O=C(COc1ccc2ccccc2c1Br)Nn1cnnc1,0.81,1.37,0,98.5*,84.6*,0.2
CCOC(=O)C1CC=C(Cl)CC1C(=O)Nc1nccs1 (centres undefined),-1.27,-1.45,0.6,36.5,40.7,0.6
O=C(c1ccc(CS(=O)(=O)c2ccc(Br)cc2)o1)N1CCCC1,·,-0.00796,0.7,26.1,30.9,0.7
O=C(COc1ccc2oc(-c3ccccc3)cc(=O)c2c1)NCc1ccco1,1,-0.0738,0.8,23.9,57.5*,0.4
CC1Cc2ccccc2N1C(=O)CSc1nnc2c(n1)[nH]c1ccccc12 (centres undefined),0.27,·,0.4,55.3*,46.1,0.5
CC(C)NC(=O)c1cccc(C(F)(F)F)c1,-0.62,-0.0543,1.1,-11.3,-16.8,1.2
O=c1[nH]cnc2scc(C3COc4ccccc4O3)c12 (centres undefined),0.43,-1.76,0.1,87.8*,80.2*,0.2
CCN(CC)S(=O)(=O)c1cc(C(=O)Nc2ccc(Cl)cn2)ccc1C,-1.82,-4.29*,0.2,80.6*,79.9*,0.2
Cn1ncc(N=Cc2ccccc2)c1C(N)=O,0.58,·,1,-0.6,27.7,0.7
CCCCSc1nnc([C@H](C)NC(=O)OC(C)(C)C)o1,-0.25,0.0629,0.2,75.2*,32.6,0.7
CC1=C(C(=O)OCC(Br)(Br)Br)C(c2ccc(Br)cc2)NC(=O)N1CCCC(=O)O (centres undefined),·,0.0887,·,·,·,·
O=C(Nc1nsc(-c2ccccc2)n1)c1cccs1,-0.98,0.176,0.5,48.4,74.8*,0.3
Cc1cc(C)c2c(n1)nn1c(N3CCN(c4ccccc4C)CC3)cc(C)nc21,-1.03,·,·,·,·,·
C=CCN1c2ccccc2[C@]23C[C@@H](C(=O)OC)N(C(=O)NCCC)C2=NC(C(=O)OC)=C(C(=O)OC)[C@H]13,·,-1.88,·,·,·,·
COc1ccc(S(=O)(=O)Nc2ccc(S(=O)(=O)N3CCCC3)cc2)cc1,-1.56,-0.0746,0.5,54.4*,88.7*,0.1
COCCNC(=O)CN(c1ccc(C)cc1)S(=O)(=O)c1ccc(SC)cc1,0.1,1.19,0,97.6*,76.9*,0.2
CCN(c1ccc(NC(=O)COC(=O)CCC(=O)c2ccc(F)cc2)cc1)C(C)C,-0.03,-0.868,0.4,62.7*,23.2,0.8
CN(Cc1ccccc1)S(=O)(=O)c1ccc2c(c1)OCCO2,-2.42,-0.811,0.1,87.4*,-81.6,1.8
Cc1csc(SCc2ccc(C(=O)O)cc2)n1,0.57,1.66,1,-4.9,-4.3,1
COc1ccc(N(CC(=O)Nc2cc(C)on2)S(=O)(=O)c2cc(C)ccc2C)cc1,-1.67,-2.16,0,98.1*,95.4*,0
CCn1c(C(C)NC(C)=O)nc2ccccc21 (centres undefined),·,0.898,1.1,-6.8,-2.2,1
O=S(=O)(NCc1ccccc1)c1ccc2c(c1)OCCO2,-0.83,0.322,0.6,38.1,-3.4,1
SMILES,Pyk2 oligo antag,Cav3 T inh,CYP2C19 activ,CYP2C19 inhib,CYP2C9 inh,CYP2C9 activ
Cc1nc(SCC(=O)N(C)Cc2ccco2)c2c(C)c(C)sc2n1,0.18,-0.859,0.3,68.3*,87.5*,0.1
O=C(/C=C/c1ccc(OC2CSC2)cc1)c1ccccc1,-0.22,-0.415,0.4,61.0*,40.4,0.6
CNCC/C=C1/c2ccccc2CSc2ccccc21,-0.13,0.37,·,·,·,·
CC1CCCN(C(=O)c2ccc3c(=O)n(Cc4ccc5c(c4)OCO5)c(=S)[nH]c3c2)C1 (centres undefined),-0.44,-5.27*,0.6,40.0,45.2,0.5
CCN(CC)CCCNC(=O)c1ccccc1C,-0.45,0.173,1.1,-7.2,-0.9,1
COc1ccc(N2CCN(c3oc(COc4ccc(Cl)cc4Cl)nc3C#N)CC2)cc1,0.91,-2.68,0.8,24.6,49.7,0.5
COC(=O)CCCC(=O)Nc1c(F)c(F)c(F)c(F)c1F,1.21,0.613,0.9,9.0,6.8,0.9
C=CCOC(=O)C1=C[C@@H](c2ccc(C(F)(F)F)cc2)C[C@@H](OCc2ccc(CO)cc2)O1,·,-0.651,·,·,·,·
CCOC(=O)C(C(=O)OCC)C(CC(=O)C1CC1)c1ccccc1 (centres undefined),0.68,-1.68,0.8,18.7,1.2,1
N#Cc1c(N)c(C(=O)c2ccccc2)n2c1CCCC2,0.01,0.00541,0.3,65.8*,-5.8,1.1
CC1=CC(C)(C)N2C(=O)C3(SCC(=O)N3c3ccc(F)cc3)c3cc(C)cc1c32 (centres undefined),-2.48,-2.44,0.5,47.6,62.9*,0.4
C=CCOC(=O)CC(NC(=O)c1ccccc1)c1ccccc1 (centres undefined),-0.08,0.485,0,95.7*,93.6*,0.1
O=C(Cn1cc(C(F)(F)F)ccc1=O)N1CCN(S(=O)(=O)c2ccc(Cl)cc2)CC1,0.33,1.39,1,2.5,5.2,0.9
Cc1cc(NC(=O)CSc2nnc(-c3ccco3)n2Cc2ccccc2)no1,-0.18,1.72,·,·,·,·
CCCCC(CC)CN1C(=O)/C(=C/c2ccncc2)SC1=S (centres undefined),-0.49,-0.0673,0.4,61.8*,69.9*,0.3
CCC1Sc2ccccc2N(CC(=O)NCCC2=CCCCC2)C1=O (centres undefined),-0.13,-5.8*,0.8,19.2,28.4,0.7
O=C(Oc1ccc(Br)cc1C(=S)N1CCCCC1)c1cc([N+](=O)[O-])cc([N+](=O)[O-])c1,-1.39,-1.25,0.4,61.8*,0.0,1
